High-throughput results deposited in PubChem BioAssay by National Center for Advancing Translational Sciences (NCATS).
MCF10A rerep – DNA re-replication induction in MCF 10a cells; MCF 10A DNA re-replication, Hoechst nuclear intensity, 48 h; Potency, µM (doses to about 46.1 µM), inactives show top-dose activity, positive = re-replication, usual class: activators; actives 2.9% (n = 350,000); AID 624296; also: potency is read from the fitted curve at half-maximal effect; % of control where 0% means no effect; nearly all actives have a fitted effect of over 50% in size
IL-1B inflam inh – blocks inflammasome-driven IL-1 beta release | THP-1 LPS/ATP IL-1B secretion, AlphaLISA, 16 h; active compounds read low | AID 743279 | actives 4.7% (n = 360,000) | activity change, % at 57.5 µM; in the data active = activity change below about -50%; inconclusive = mostly about -30% to -49%; also: % is scaled to controls: 0 for no effect and ±100 for the full control effect
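THP-1 cells pretreated 1 hr with compounds (up to 57.5 uM final), then stimulated with LPS (250 ng/mL final) plus ATP (1.25 mM final); secreted IL-1B measured by AlphaLISA after 16 hr, decreased signal indicating inhibition.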
Vif-A3G inh – inhibitors of Vif-APOBEC3G interaction | Q9HC16 | HeLa A3G-eYFP + Vif (tagged APOBEC3G with the HIV-1 protein that degrades it), YFP fluorescence, overnight | Potency, µM (doses to about 46.1 µM), for inactives: at the top dose activity, negative = active, hits mostly inhibitors | actives 0.076% (n = 410,000); also: potency is read from the fitted curve at half-maximal effect; % is scaled to controls: 0 for no effect and ±100 for the full control effect; nearly all actives have a fitted effect of over 60% in size
Target sequence (Q9HC16 whole entry, looked up): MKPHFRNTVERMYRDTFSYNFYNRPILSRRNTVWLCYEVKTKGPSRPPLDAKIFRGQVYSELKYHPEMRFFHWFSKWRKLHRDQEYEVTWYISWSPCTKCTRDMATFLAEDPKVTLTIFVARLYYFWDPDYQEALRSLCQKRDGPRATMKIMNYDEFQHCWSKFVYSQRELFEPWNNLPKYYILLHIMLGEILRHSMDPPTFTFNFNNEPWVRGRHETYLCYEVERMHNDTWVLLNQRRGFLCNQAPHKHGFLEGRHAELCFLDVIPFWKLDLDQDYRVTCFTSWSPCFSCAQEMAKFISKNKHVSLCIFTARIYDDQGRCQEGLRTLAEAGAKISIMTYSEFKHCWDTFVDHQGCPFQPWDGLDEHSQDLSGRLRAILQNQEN
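Read-out is eYFP fluorescence (Ex 488/Em 500-530) from Vif-expressing HeLa A3G-eYFP cells; more signal means A3G escaped Vif-mediated degradation. Cells plated overnight, compound pinned in, incubated overnight at 37 deg C.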
Vif-APOBEC3F blk – Vif-A3F binding inhibition; HeLa A3F-eYFP + Vif (tagged APOBEC3F with the HIV-1 protein that degrades it), YFP fluorescence increase; Potency, µM (highest dose often 46.1 µM), inactives show at the highest dose activity, negative = active; actives 0.2% (n = 390,000); also: potency is read from the fitted curve at half-maximal effect; % of control where 0% means no effect; nearly all actives have a fitted effect of over 65% in size
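Fluorescence increase (Ex 488/Em 500-530) after overnight compound treatment at 37 deg C flags inhibition of Vif-driven A3F-eYFP loss in stable HeLa A3F-eYFP/Vif cells seeded overnight beforehand.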
SW480 rereplic – inducers of DNA re-replication in SW480 colon cancer cells; AID 624297; actives 1.8% (n = 340,000); Potency, µM (highest dose often 46.1 µM), inactives show top-dose re-replication activation, hits mostly activators; SW480 DNA re-replication, Hoechst DNA content imaging, 48 h; also: potency is read from the fitted curve at half-maximal effect; % of control where 0% means no effect; nearly all actives have a fitted effect of over 55% in size
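Readout is total intensity of Hoechst-stained nuclei, excited at 405 nm and collected at 500-530 nm. Compound treatment lasted 48 hr at 37 C in 5% CO2 before staining.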
Giardia killer – kills Giardia lamblia; Giardia lamblia trophozoite viability; actives 0.15% (n = 340,000); activity change, % at 7.66 µM, hits read low; in the data active = activity change below about -80%; inconclusive = between about -30% and that limit;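 also: parasites exposed to compound for two days anaerobically before the ATP read; % is scaled to controls: 0 for no effect and ±100 for the full control effect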
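Viability, read as ATP luminescence: trophozoites at 100 cells/well, compound added, 48 hrs anaerobic at 37 deg C, then 15-30 min room-temperature development before reading.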
Numbers without * were called inactive. Compounds with a hit are over-represented: about 6.9% of the library has one in this group of screens. Unless noted, calls follow the shape of the dose curve; as a rule, active = well fitted curve in the direction sought with a large enough effect; inconclusive = small, poorly fitted or top-dose-only effect, or another doubt; inactive = no such curve, though single readings can be large; an effect the other way counts as inactive or inconclusive.

Screening Cn1c(=O)[nH]c2cc(-c3noc(-c4ccc(C#N)cc4)n3)ccc21 returned Vif-A3G inh 0.8% and Vif-APOBEC3F blk 9.7%.
Screening CCn1nc(C)cc1-c1nnc(Sc2ncc([N+](=O)[O-])s2)n1C returned MCF10A rerep 11.8%, IL-1B inflam inh -99.2*, Vif-A3G inh -22.8%, Vif-APOBEC3F blk -14.9%, SW480 rereplic 28.4% and Giardia killer -0.4.
`Cc1cccc(CNc2ncnc3ccc(-c4ccoc4)cc23)c1` gave MCF10A rerep 2.59µM*, Vif-A3G inh -0.5%, Vif-APOBEC3F blk 4.0%, SW480 rereplic 8.3% and Giardia killer -18.7.
`CCOc1cc(/C=C2\C(=O)N(Cc3ccco3)C(C)=C2C(=O)OC)ccc1O` gave MCF10A rerep 23.4%, IL-1B inflam inh -104.6*, Vif-A3G inh -13.2%, Vif-APOBEC3F blk -24.6%, SW480 rereplic inconclusive and Giardia killer 1.3.
For Cc1ccc(Nc2ncc(C(=O)NCCCN3CCN(C)CC3)c3ccccc23)cc1Cl the results were MCF10A rerep 23.1µM*, IL-1B inflam inh -78.0*, Vif-A3G inh 2.4%, Vif-APOBEC3F blk 3.4%, SW480 rereplic inconclusive and Giardia killer -5.1.
Cc1cc(C)nc(N/N=C/c2ccccc2OCc2cccc(Br)c2)n1 was read as MCF10A rerep inconclusive, IL-1B inflam inh -62.5*, Vif-A3G inh inconclusive, Vif-APOBEC3F blk -4.8%, SW480 rereplic inconclusive and Giardia killer 7.5.
CN(C(=O)CSc1nc2ccc(NC(=O)c3cccc(F)c3)cc2s1)c1ccccc1 was read as Vif-A3G inh -4.9% and Vif-APOBEC3F blk -1.5%.
Screening Cc1ccc(OCC(=O)N2CCC3(CC2)CC(=O)c2ccccc2O3)cc1 returned MCF10A rerep 17.7%, IL-1B inflam inh -2.5, Vif-A3G inh 2.4%, Vif-APOBEC3F blk 4.9%, SW480 rereplic -159.7% and Giardia killer -28.4.
`C[n+]1ccc(/C=C/c2ccc([N+](C)(C)C)cc2)c2ccccc21` gave Vif-A3G inh 4.2%.
CCOC(=O)N1CCN(c2c(NCc3cccs3)c(=O)c2=O)CC1 was read as MCF10A rerep 18.4µM*, IL-1B inflam inh 35.4, Vif-A3G inh inconclusive, Vif-APOBEC3F blk -17.2%, SW480 rereplic inconclusive and Giardia killer 11.0.
Screening CC(C)c1ccc(NC(=O)C2(C)Cc3ccccc3C(=O)O2)cc1 (centres undefined) returned Vif-A3G inh -1.4% and Vif-APOBEC3F blk 2.4%.
Screening COC(=O)C1=CN(Cc2ccc(OC)c(OC)c2)C=C(C(=O)OC)C1c1cccc(F)c1 returned MCF10A rerep inconclusive, IL-1B inflam inh 48.9, Vif-A3G inh -5.1%, Vif-APOBEC3F blk 3.0%, SW480 rereplic inconclusive and Giardia killer 11.6.
For N#Cc1cc2ccncc2c2ccccc12 the results were IL-1B inflam inh -26.4, Vif-A3G inh 0.4% and Vif-APOBEC3F blk -1.3%.
Screening C=C(C(=O)c1ccccc1)C(C)C(=C)C(=O)c1ccccc1 returned MCF10A rerep 2.91µM*, IL-1B inflam inh -102.5*, Vif-A3G inh 5.01µM*, Vif-APOBEC3F blk inconclusive, SW480 rereplic 7.31µM* and Giardia killer -20.3.
COc1cccc(CN2C(=O)c3ccccc3S2(=O)=O)c1 was read as MCF10A rerep 6.2%, IL-1B inflam inh 21.1, Vif-A3G inh -0.6%, Vif-APOBEC3F blk -5.8%, SW480 rereplic 1.0% and Giardia killer 0.8.
NC(=O)C1=C(c2ccccc2)c2ccccc2C1=O was read as MCF10A rerep inconclusive, IL-1B inflam inh -102.4*, Vif-A3G inh -10.8%, Vif-APOBEC3F blk -9.0%, SW480 rereplic inconclusive and Giardia killer 1.1.
O=C(/C=C/c1ccccc1)c1ccc2c(c1)OCCCCO2 was read as MCF10A rerep inconclusive, IL-1B inflam inh -78.2*, Vif-A3G inh -18.2%, Vif-APOBEC3F blk 2.1%, SW480 rereplic inconclusive and Giardia killer -15.1.
N#CNC(=Nc1ccc(F)cc1)SCc1ccccc1 was read as MCF10A rerep inconclusive, IL-1B inflam inh -1.4, Vif-A3G inh -0.8%, Vif-APOBEC3F blk 1.5%, SW480 rereplic 3.66µM* and Giardia killer 8.2.
